According to ChEMBL document CHEMBL3988442, “University of Dundee, Small-Polar-MMV Screening Library” (2021):
The whole screen tested about 69,000 compounds, of which about 950 (1.4%) showed an effect of 50% or more. This excerpt belongs to a sample that is enriched for strong results.

Each compound was assayed on Mycobacterium tuberculosis (assay: Cornell M. t heat shock assay; also: in the data most compounds retested in dose-response had high values).
Format: functional, organism-based
Design: dose or concentration left out as unconfirmed
`Cl.O=c1c2sccc2nc2n1CCN(Cc1ccccc1C(F)(F)F)CC2` was tested, and the “Percent Effect” value was 24%. In the case of `O=S(=O)(N1CCOCC1)N1CCCC(c2ccccn2)C1` (stereo not given), the “Percent Effect” value is reported as -20.74%. For `Cc1cc(C)n(-c2cncc(NCCNC(=O)C(C)C)n2)n1`, the “Percent Effect” value was -20.98%. For `Cc1cnn(CC(C)NCc2ccc(OCc3nccn3C)cc2)c1` (stereo not given), the “Percent Effect” value was -7.408%. `CS(=O)(=O)N1CCOCC2(CCN(c3ccccn3)C2)C1.O=C(O)C(F)(F)F` (stereo not given) was tested, and the “Percent Effect” value was -2.08%. With `O=C(CN1CCOC(CNc2cccnn2)C1)N1CCCCC1` (stereo not given) the “Percent Effect” value was 57.16%. In the case of `O=C(CC1CN(Cc2ccccc2)CCO1)NC1CCCC1` (stereo not given), the “Percent Effect” value is reported as -14.55%. For `Cc1ccc(C)c(CSc2nnc(C(N)Cc3ccccc3)o2)c1.Cl` (stereo not given), the “Percent Effect” value was -13.89%. `Cn1ccnc1-c1ccc(NC[C@H]2CCc3ccccc3O2)nn1` was tested, and the “Percent Effect” value was 50.1%. In the case of `CS(=O)(=O)N[C@@H]1CN(C(=O)c2cc3ccccc3s2)C[C@H]1O`, the “Percent Effect” value is reported as 101.8%. In the case of `CC(C)CN1CC[C@@H]2[C@H](CC1)N(S(C)(=O)=O)CCS2(=O)=O.O=C(O)C(F)(F)F`, the “Percent Effect” value is reported as -8.964%. `CCCc1cncnc1N1CCC(NCc2ccc(O)cc2)CC1` was tested, and the “Percent Effect” value was -4.464%. In the case of `O=C(O)C(F)(F)F.O=c1ccc2c([nH]1)CCC(NCc1ccc(F)cc1)C2` (stereo not given), the “Percent Effect” value is reported as -5.527%. For `CCn1ncc2c1C(COCC1CC1)CN(c1ccc(C)nn1)C2.O=C(O)C(F)(F)F.O=C(O)C(F)(F)F` (stereo not given), the “Percent Effect” value was 28.05%. For `NC(=O)CC1CC2(CCNCC2)c2cc(F)ccc21.O=C(O)C(F)(F)F` (stereo not given), the “Percent Effect” value was 15.23%. `CCCN1C[C@H]2CC[C@@H]1CN(c1nnc(C(C)C)s1)C2` was tested, and the “Percent Effect” value was 23.85%. For `CN1CCCN(C(=O)c2ccnn2-c2ccc3ccccn23)CC1.O=C(O)C(F)(F)F`, the “Percent Effect” value was -45.73%. In the case of `CCS(=O)(=O)N1CCOC2(CCCN(Cc3ccccn3)C2)C1.O=C(O)C(F)(F)F` (stereo not given), the “Percent Effect” value is reported as 2.925%. In the case of `CC1c2ncc(CN3CCN(C)CC3)n2CCN1Cc1ccsc1.O=C(O)C(F)(F)F.O=C(O)C(F)(F)F.O=C(O)C(F)(F)F` (stereo not given), the “Percent Effect” value is reported as -30.83%. `Cc1cnn(CC2CCCN2CC(=O)Nc2cc(C)on2)c1` (stereo not given) was tested, and the “Percent Effect” value was -31.38%. `O=C(O)C(F)(F)F.O=C(c1ccoc1)N1CC[C@@H](N2CCOCC2)[C@@H]1Cc1ccccc1` was tested, and the “Percent Effect” value was -25.18%. For `CC(C)CN1CC(O)CN(C(=O)c2cccc(C(F)(F)F)c2)CC1=O` (stereo not given), the “Percent Effect” value was 3.734%. `Cc1cc(N2CCC(c3nnc(CN(C)C)n3C3CC3)CC2)ccn1` was tested, and the “Percent Effect” value was -0.4086%. `CC1(c2ccccc2)CCCN(Cc2cncn2C2CCCC2)C1` (stereo not given) was tested, and the “Percent Effect” value was 105.4%. In the case of `CNC(=O)c1cccc(CNC(C)c2cc(Cl)ccc2OC)c1` (stereo not given), the “Percent Effect” value is reported as -13.72%. For `CN[C@@H]1CCC[C@@H](Oc2ccccc2Oc2ccc(C)cc2)[C@@H]1O`, the “Percent Effect” value was 50.23%. In the case of `Cc1ccccc1C1CCN(CCn2cc(-c3nccs3)nn2)C1` (stereo not given), the “Percent Effect” value is reported as 59.14%. In the case of `CN(C)CCNCCC(Cc1ccccc1)C1CCOC(C)(C)C1.O=C(O)C(=O)O` (stereo not given), the “Percent Effect” value is reported as -22.2%. With `O=C([C@H]1C[C@@H]2CN(c3ncc(F)cn3)C[C@H]1O2)N1CCOCC1` the “Percent Effect” value was 19.91%. For `O=C(O)C(F)(F)F.O=C(O)C(F)(F)F.O=C1COC2(CCN(Cc3ccncc3)CC2)CN1`, the “Percent Effect” value was -17.34%. `COCC(=O)N1CCC2(CC1)C(=O)N(Cc1cccnc1)CCN2C.O=C(O)C(F)(F)F.O=C(O)C(F)(F)F` was tested, and the “Percent Effect” value was -22.77%. With `COCCC(=O)N1CC[C@@H](N2CCOCC2)[C@@H]1Cc1ccccc1.O=C(O)C(F)(F)F` the “Percent Effect” value was -10.34%. For `O=C(O)C(F)(F)F.O=C1[C@H]2CN(C(=O)[C@H]3CCCO3)C[C@H]2CN1CCN1CCCC1`, the “Percent Effect” value was -0.06274%. For `O=C(NCC1CCCCC1)N1C[C@H]2C[C@H](C(=O)N3CCCC3)[C@@H](C1)O2`, the “Percent Effect” value was -29.22%. With `COc1cccc(CN2CCCCC2c2n[nH]cc2-c2cc(C)no2)c1.Cl` (stereo not given) the “Percent Effect” value was 13.26%. `CC(C)n1c(C2CCCN(CC(=O)NC3CC3)C2)nc2ccccc21` (stereo not given) was tested, and the “Percent Effect” value was -32.24%. In the case of `CN(Cc1ccco1)[C@@H]1CN(Cc2ccco2)[C@@H]2CCCO[C@H]12.O=C(O)C(F)(F)F.O=C(O)C(F)(F)F`, the “Percent Effect” value is reported as 13.61%. With `O=C(O)c1cccc(CN2CCCC(c3ccn[nH]3)C2)c1` (stereo not given) the “Percent Effect” value was -8.776%. In the case of `CCCOC1CCCN(c2ccnc(C(=O)NCc3ccco3)c2)C1` (stereo not given), the “Percent Effect” value is reported as 56.57%. For `CC(C)c1noc(CS(=O)(=O)Cc2nc(C(C)C)no2)n1`, the “Percent Effect” value was -44.125%. In the case of `Cc1cccc(CN2C[C@@H]3COC[C@]3(COc3cccnc3)C2)n1.O=C(O)C(F)(F)F.O=C(O)C(F)(F)F.O=C(O)C(F)(F)F`, the “Percent Effect” value is reported as -8.53%. `COc1ccc(CN(C(=O)C2CCCO2)c2ccncc2)cc1` (stereo not given) was tested, and the “Percent Effect” value was -11.42%. For `Cc1nc(-c2ccc(Cl)cc2)n(CC(=O)NC(C)C)c(=O)c1CCO`, the “Percent Effect” value was 47.89%. With `Cc1cc(NCCSc2nccn2C)n2nc(C)c(C)c2n1` the “Percent Effect” value was 72.35%. In the case of `CN1CCN(CC2CC2)C(=O)C12CCN(C(=O)CC(F)(F)F)CC2.O=C(O)C(F)(F)F`, the “Percent Effect” value is reported as 5.441%. For `CCn1cc(NC(=O)CN2C(=O)CC(C)(C)c3ccccc32)cn1`, the “Percent Effect” value was 52.7%. For `O=C(O)C(F)(F)F.O=C1CC[C@H]2[C@@H](CCN2Cc2ccco2)N1`, the “Percent Effect” value was 9.652%. For `Cl.Cn1cc([C@@H]2CN(S(=O)(=O)c3ccccc3F)C[C@H]2N)c2ccncc21`, the “Percent Effect” value was -1.741%. `Cc1cccc(NC(=O)C2(n3cnnn3)CCCCC2)n1` was tested, and the “Percent Effect” value was -23.83%. In the case of `O=S(=O)(CCO)CCc1ccccc1Cl`, the “Percent Effect” value is reported as 17.45%. In the case of `Cn1cc(C(=O)NCc2cn3c(n2)CN(C2CCOCC2)CC3)cn1.O=C(O)C(F)(F)F`, the “Percent Effect” value is reported as -17.41%. In the case of `CC1(C)CC(N2Cc3nc(N4CCCC4)ncc3C2=O)CC(C)(C)N1`, the “Percent Effect” value is reported as 8.213%. With `CC(C)CCC1=NC2(CCN(C(=O)N3CCN(C)CC3)CC2)C(=O)N1` the “Percent Effect” value was 15.27%. `O=c1cc(CN2C[C@H]3CC[C@@H]2CN(Cc2ccccc2)C3)[nH]c(=O)[nH]1` was tested, and the “Percent Effect” value was -10.28%. With `O=C(O)c1cc(/C=C/c2cccc3ccccc23)ncn1` the “Percent Effect” value was -14.83%. For `COCCN1CCc2c(cnc(-c3ccccc3)c2C(=O)O)C1.O=C(O)C(F)(F)F`, the “Percent Effect” value was -9.252%. For `O=C(c1cccnc1SCc1ccccc1)N1CC[C@@H](O)C1`, the “Percent Effect” value was 7.782%. In the case of `Cc1csc(NC(=O)c2cnc(C3CCCN3)cn2)n1.Cl` (stereo not given), the “Percent Effect” value is reported as 82.89%. With `Cc1c(NCc2cccc(C#N)c2)cccc1S(=O)(=O)NC1CC1` the “Percent Effect” value was 50.22%. With `CC(C)N1CCC(CNCc2c[nH]nc2C(C)(C)C)C1` (stereo not given) the “Percent Effect” value was 82.49%. `O=C(O)C(F)(F)F.c1coc(CN2CCC3(CC2)COC(COCC2CC2)C3)c1` (stereo not given) was tested, and the “Percent Effect” value was -19.69%. For `c1cnc(N2C[C@@H]3CC[C@H](C2)N(Cc2ccsc2)C3)nc1`, the “Percent Effect” value was 15.45%. For `Cn1ncc2c1NC(=O)CC2c1ccc(Cl)cc1Cl` (stereo not given), the “Percent Effect” value was 51.94%. With `CN(CCc1ccccn1)Cc1nccn1Cc1ccccc1` the “Percent Effect” value was 101.1%. In the case of `Cl.Fc1cccc(F)c1Cn1c(C2CCNCC2)cc2cccnc21`, the “Percent Effect” value is reported as -5.947%. `COc1cc(CN2CCn3c(CO)nnc3C2)ccc1OC(C)C.O=C(O)CC(O)(CC(=O)O)C(=O)O` was tested, and the “Percent Effect” value was -10.49%. With `Cn1nccc1NC(=O)CN1CCc2sccc2C1` the “Percent Effect” value was -34.76%. `Cc1ccc(CN[C@@H]2COC[C@H]2c2ccc(F)cc2)cc1C.O=C(O)CC(O)(CC(=O)O)C(=O)O` was tested, and the “Percent Effect” value was -6.111%. With `Cc1cc(C)n(-c2cncc(NCCC(=O)NC(C)C)n2)n1` the “Percent Effect” value was -1.343%. With `O=C(Nc1nccs1)c1csc(NC2CCCC2)n1` the “Percent Effect” value was 106.3%. `Cc1cnn(CC2CN(Cc3nccn3CC(F)(F)F)CCO2)c1` (stereo not given) was tested, and the “Percent Effect” value was -15.97%. In the case of `Cc1ccc(-c2cn[nH]c2C2CCCN(c3ncccn3)C2)cc1` (stereo not given), the “Percent Effect” value is reported as -0.9903%. For `Cn1ccnc1CN1CCC2(CC(=O)N(c3cncnc3)C2)C1.O=C(O)C(F)(F)F` (stereo not given), the “Percent Effect” value was 8.638%. In the case of `Cc1cc(C(=O)N2CCN(c3nc4c(F)cccc4s3)CC2)no1`, the “Percent Effect” value is reported as 70.89%. For `C1CCCN(CC2CCCN(Cc3noc(C4CC4)n3)C2)CC1` (stereo not given), the “Percent Effect” value was 7.551%. `CC(CNS(N)(=O)=O)Oc1cccc(Cl)c1` (stereo not given) was tested, and the “Percent Effect” value was -31.66%. For `CNc1cc(CCNC(=O)CC(C)C)nc(-c2ccccn2)n1`, the “Percent Effect” value was 36.61%. In the case of `COc1nc2cc(C)ccc2cc1CN(C)Cc1n[nH]c2c1CCCC2`, the “Percent Effect” value is reported as 2.274%. With `CCN(Cc1cccnc1)CC1CCCO1` (stereo not given) the “Percent Effect” value was -42.47%. `CC(=O)N1CCCC2(C1)CN(C(=O)c1ccncc1)CCO2` (stereo not given) was tested, and the “Percent Effect” value was -1.478%. For `Cc1c(C(=O)NC2=NCCS2)cnn1-c1ccc(Cl)cc1`, the “Percent Effect” value was 22.26%. With `CS(=O)(=O)N1CC[C@H]2OCC[C@@]2(C(=O)NCc2ccccn2)C1.O=C(O)C(F)(F)F` the “Percent Effect” value was 65.18%. For `O=C(CN1CCCC(c2ccn[nH]2)C1)N1CCCc2ccccc21` (stereo not given), the “Percent Effect” value was -24.99%. With `CCO[C@@H]1CC[C@H]2[C@H]1OCCN2CC1CCOCC1.O=C(O)C(F)(F)F` the “Percent Effect” value was -50.97%. For `Cn1cc(CN2CCCC23CCN(C(=O)c2ccccn2)CC3)cn1.O=C(O)C(F)(F)F`, the “Percent Effect” value was -28.64%. For `Cc1cc(CN2C[C@H]3CC[C@@H]2CN(C2Cc4ccccc4C2)C3)on1`, the “Percent Effect” value was 16.59%. `CN(C)C(=O)[C@@H]1C[C@@H]2CCN(Cc3nccs3)C[C@@H]2O1.O=C(O)C(F)(F)F` was tested, and the “Percent Effect” value was -1.901%. For `Cc1ccc(-c2nc(CN3CCn4c(C)nnc4C3)cs2)o1`, the “Percent Effect” value was -2.255%. For `O=C(O)CC(O)(CC(=O)O)C(=O)O.c1ccc([C@@H]2CN(Cc3cccnc3)C[C@H]2c2cc[nH]n2)cc1`, the “Percent Effect” value was -3.502%. For `CC(C)c1cc(N(C)Cc2cc(C3CC3)on2)n2nccc2n1`, the “Percent Effect” value was 41.46%. `COC(=O)C1CCN(C(=O)c2nnc3ccc(C)cc3n2)CC1` was tested, and the “Percent Effect” value was 15.86%. With `Cc1nc(CN2CCC3(CC2)CC(c2cccnc2)C(=O)N3C)cs1.O=C(O)C(F)(F)F.O=C(O)C(F)(F)F` (stereo not given) the “Percent Effect” value was 40.95%. With `O=C(O)C(F)(F)F.O=C(c1ccsc1)N1CCO[C@@H]2CN(Cc3nccs3)C[C@@H]2C1` the “Percent Effect” value was 10.37%. For `COc1cc(C(=O)N(C)C)ccc1NC(=O)c1ccsc1`, the “Percent Effect” value was -21.05%. With `O=C(O)C(F)(F)F.O=C(O)C(F)(F)F.c1cnc(N2CCC3(CCN(Cc4ccncc4)CC3)CC2)nc1` the “Percent Effect” value was 6.802%.
